From PubChem
12-LOX inh – ALOX12 (human) lipoxygenase inhibition; P18054; purified 12hLO, xylenol orange hydroperoxide absorbance; Potency, µM (series often up to 108 µM), for inactives: top-dose activity change, negative = inhibition, most hits filed as inhibitors; 580,000 tested, 1.1% active; also: potency is read from the fitted curve at half-maximal effect; % is scaled to controls: 0 for no effect and ±100 for the full control effect
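Hydroperoxide product was detected by ferrous iron/xylenol orange as the 573 to 405 nm absorbance ratio. Arachidonic acid at 40 uM (final) was turned over for 30 min at room temperature by 150 nM human 12hLO, pH 7.0 Hepes buffer, after 15 min compound preincubation.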
CCT chaperon mod – changes cytosolic chaperonin activity. purified chaperonin ATPase assay, HTRF ADP detection, 30 min. activity change, % (no concentration beside the values), hits read low. 360,000 tested, 0.3% active; in the data active = activity change below about -30%; also: % is scaled to controls: 0 for no effect and ±100 for the full control effect
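TRiC (40 or 20 nM final, by batch activity) in 30 mM Tris pH 7.4, 100 mM KCl, 5 mM MgCl2, 1 mM DTT was treated with compound at 76 uM single dose, then 10 uM ATP, 30 min at 37 °C. ADP was read by HTRF Transcreener.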
PINK1 modulator – modulators of PINK1 expression; PINK1 immunofluorescence, high-content cytometry, 24 h; Potency, µM (top dose mostly 76.6 µM), for inactives: at the highest dose activation (PINK1 increase), most hits filed as activators; AID 624263; 410,000 tested, 0.2% active; active = well fitted activation curve with a large enough effect; inconclusive = small, poorly fitted or top-dose-only effect; cell line not stated here; also: potency is read from the fitted curve at half-maximal effect; % of control where 0% means no effect; nearly all actives have a fitted effect of over 65% in size
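Readout is PINK1 immunofluorescence, quantified alongside mitochondrial, cell and nuclear markers by laser-scanning microplate cytometry. Cells from a stable line were exposed to compound titrations (5 concentrations) for 24 hours, with CCCP controls.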
ASM inhibitor – blocks human secretory acid sphingomyelinase; Potency, µM (top dose mostly 57.5 µM), inactives show at the highest dose activity change, negative = inhibition, usual class: inhibitors; AID 504937; 340,000 tested, 0.006% active; placental ASM, HMU-PC fluorogenic substrate, 60 min; also: potency is read from the fitted curve at half-maximal effect
Target sequence (P17405 47-631 limits assumed): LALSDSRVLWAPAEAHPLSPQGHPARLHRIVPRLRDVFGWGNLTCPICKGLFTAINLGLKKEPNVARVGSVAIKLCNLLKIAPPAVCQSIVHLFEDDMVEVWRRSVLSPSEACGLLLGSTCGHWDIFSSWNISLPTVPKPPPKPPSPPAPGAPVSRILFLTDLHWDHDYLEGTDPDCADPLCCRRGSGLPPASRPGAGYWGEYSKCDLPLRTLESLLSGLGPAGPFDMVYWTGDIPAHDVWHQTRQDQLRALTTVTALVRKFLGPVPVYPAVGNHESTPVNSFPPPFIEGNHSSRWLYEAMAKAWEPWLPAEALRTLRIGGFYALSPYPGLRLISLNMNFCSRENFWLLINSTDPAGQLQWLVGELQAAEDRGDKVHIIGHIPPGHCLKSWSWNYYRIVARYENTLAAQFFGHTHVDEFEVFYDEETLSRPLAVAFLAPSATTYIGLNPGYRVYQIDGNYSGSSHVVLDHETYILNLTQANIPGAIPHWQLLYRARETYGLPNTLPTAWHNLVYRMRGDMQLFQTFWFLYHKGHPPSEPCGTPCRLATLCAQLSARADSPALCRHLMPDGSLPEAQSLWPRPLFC
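Steps: dispense placental human ASM, pin compound, wait 10 min at room temperature, add HMU-PC0 substrate at 9 uM final, incubate 60 min at 37 °C, add stop solution raising pH to 10, read fluorescence.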
p53 reactivator – restores transcriptional activity of mutant p53; H1299 p53-A138V BP100-luciferase reporter, luminescence, 24 h; Potency, µM (highest dose often 92.2 µM), without a hit: top-dose activity change, positive = activation, usual class: activators; 320,000 tested, 0.063% active; AID 504706; also: potency is read from the fitted curve at half-maximal effect; % of control where 0% means no effect; nearly all actives have a fitted effect of over 45% in size
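p53-null H1299 cells stably carrying temperature-sensitive p53-A138V and a BP100-luciferase reporter were pinned with compounds (4-point, 1:5 series) and held 24 hrs at 37 deg C. Luminescence was read 10 min after detection reagent.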
Mm-Cpn inhibitor – inhibitors of Methanococcus maripaludis chaperonin TRiC (MmCpn). 330,000 tested, 0.031% active. purified Mm-Cpn ATPase, ADP Transcreener TR-FRET. Potency, µM (highest dose often 76.9 µM), for inactives: at the highest dose activity, negative = inhibition, actives largely listed as inhibitors; also: potency is read from the fitted curve at half-maximal effect; % is scaled to controls: 0 for no effect and ±100 for the full control effect; nearly all actives have a fitted effect of over 80% in size
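ATP (10 uM final) was added to archaeal chaperonin (25 nM final) after 10 min exposure to test compound at 37°C; after 30 min further incubation, ADP was detected by competitive TR-FRET.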
Numbers without * were called inactive; u = inconclusive; x = no result shown; ! = repeats disagree; [ ] = another dose, or the depositor's remark. An excerpt weighted towards active compounds, which were near 1.4% of everything screened. Unless noted, calls follow the shape of the dose curve; as a rule, active = well fitted curve in the direction sought with a large enough effect; inconclusive = small, poorly fitted or top-dose-only effect, or another doubt; inactive = no such curve, though single readings can be large; an effect the other way counts as inactive or inconclusive.

SMILES	12-LOX inh	CCT chaperon mod	PINK1 modulator	ASM inhibitor	p53 reactivator	Mm-Cpn inhibitor
CSc1nc2c(=S)[nH]c(=S)[nH]c2s1	14.1µM*	-0.6	0.8%	x	x	x
CCN(CC1CCOC1)C(=O)CCc1c(C)c2ccc(OC)cc2oc1=O (configuration not stated)	-0.6%	x	x	x	x	x
CC(=O)NC1(C)CCN(Cc2cccc(-c3ccccc3)c2)C1 (configuration not stated)	-17.0%[176 µM]	x	x	x	x	x
Cc1cccc(N/N=C/c2ccc(F)c(F)c2)c1	5.62µM*	x	x	x	x	x
COc1cc(C#N)ccc1OCc1cc(C)ccc1C	-22.4%	x	x	x	x	x
CC(C)CCO	2.2%	x	x	x	x	x
CCn1c2ccccc2c2cc(CNCCc3c[nH]c4ccccc34)ccc21	39.8µM*	x	x	x	x	x
COc1ccc(NC(=O)C2CCN(c3cc(C)nc(-c4ccccc4)n3)CC2)cc1	39.2%	-63.7*	-0.6%	-7.4%	-10.7%	0.1%
C[C@@H](NCCCc1cccc(C(F)(F)F)c1)c1cccc2ccccc12	8.91µM*!	x	u	x	x	x
COCCNC(=S)NN=C1CCCCC1	-5.0%	-0.7	0.2%	-3.6%	-3.4%	-3.2%
CC(OC(=O)c1cncc(Br)c1)C(=O)C12CC3CC(CC(C3)C1)C2 (configuration not stated)	4.5%	x	x	x	x	x
CCc1nc(SCC(=O)Nc2ccc(Br)cc2)c2c3c(sc2n1)COC(C)(C)C3	-6.0%	x	x	x	x	x
CCOC(=O)c1c(NC(=O)CSc2nnc(-c3ccco3)o2)sc(C(C)=O)c1C	0.0%	-59.8*	0.4%	-7.4%	x	x
CNC(=O)/C(C#N)=C\c1ccc(CNS(=O)(=O)c2ccc(Cl)cc2)o1	44.7µM*	-2.6	0.0%	7.4%	16.9%	-1.7%
CCCOC(=O)/C(=C\C=C\c1ccco1)NC(=O)c1ccccc1	35.5µM*	-5.4	0.9%	11.2%	u	-2.2%
CCOC(=O)c1ccc(NC(=S)NCCC2=CCCCC2)cc1	39.8µM*	-5.2	31.6µM*	-4.1%	26.5%	-0.1%
COc1cc(OC)cc(OC2(C)CCN(Cc3ccc(OC(C)C)cc3)C2)c1 (configuration not stated)	-51.7%	0.4	44.7µM*	x	x	x
CC(C)C[C@@H](CN1CCCC1CN1C(=S)NC[C@@H]1Cc1ccccc1)N1C[C@H](Cc2ccccc2)N(CCc2ccccc2)C1=S (some centres not stated)	39.8µM*	-0.5	3.3%	x	x	x
Cc1ccsc1C(=O)N1CCC1(C)C(=O)NS(=O)(=O)c1cccc(F)c1 (configuration not stated)	-9.4%	0.3	0.8%	x	x	x
Cc1ccc(S(=O)(=O)c2nc(-c3ccco3)oc2SC(C)c2ccccc2)cc1 (configuration not stated)	u	x	-0.5%	x	x	x
O=C1NCCCCCCN(Cc2ccc(C(F)(F)F)cc2)[C@H]2CCC[C@@H]12	127.1%	x	x	x	x	x
O=[N+]([O-])c1ccc(CN2CCN(c3ccc([N+](=O)[O-])cc3)CC2)cc1	3.55µM*	-1.9	0.1%	-9.1%	-3.4%	-1.6%
O=C1CC(NNc2ccccc2)C(=O)N1c1ccccc1 (configuration not stated)	44.7µM*	0.2	-1.3%	4.4%	6.6%	-2.2%
COc1ccc(-n2nc3c(c2NC(=O)COc2ccccc2)CS(=O)(=O)C3)cc1	27.7%	-1.1	0.1%	1.4%	-2.7%	0.7%
COc1ccc(-c2c(-c3ccccc3OC)sc3ccccc23)cc1F	-3.1%	x	x	x	x	x
SMILES	12-LOX inh	CCT chaperon mod	PINK1 modulator	ASM inhibitor	p53 reactivator	Mm-Cpn inhibitor
CCOC(=O)COc1ccc(/C=C2/C(=O)NN(c3ccc(F)cc3)C2=O)cc1OC	-10.9%	-2.9	3.9%	0.9%	-5.1%	1.7%
CC(=O)c1c(C)[nH]c(C(=O)Cn2nnc(-c3ccc(C(C)C)cc3)n2)c1C	15.8µM*	x	x	x	x	x
Cc1ccc2c(c1)C1NC(=S)NC(C)(O2)C1C(=O)Nc1ccc(Cl)cc1 (configuration not stated)	28.2µM*	1.3	1.1%	x	4.3%	1.0%
CCCCCCCCOC(=O)c1c(CSC(=N)N)n(C)c2cc(Br)c(OC(C)=O)cc12	u	-0.3	-1.1%	31.6µM*	6.8%	0.9%
Cn1c(=O)c2cc(NC(=S)NC3CCCCC3)ccc2n1C/C=C/c1ccccc1	39.8µM*	0.4	0.4%	x	x	x
CCC1CSC(Nc2ccc(C)cc2)=N1 (configuration not stated)	-18.1%	x	x	x	x	x
CC1(C)CC2(CC(c3ccccc3F)c3cc(Cl)c(O)cc3O2)NC(=S)N1 (configuration not stated)	31.6µM*	-6.2	0.5%	-3.0%	-1.6%	2.4%
CCCCc1ccc2nc(NC(=O)c3ccc(F)cc3)sc2c1	-4.7%	x	x	x	x	x
COc1ccc(-n2c(C)cc(/C=C3\SC(=S)NC3=O)c2C)cc1	u	1.1	31.6µM*	-6.6%	9.0%	-0.4%
Cc1ccc(NC(=O)Nc2ccccc2)nc1	0.0%	0.4	-0.5%	-10.6%	x	x
O=C(O)c1nn(Cc2ccccc2)c(=O)c2ccccc12	-22.7%	x	x	x	x	x
CCC(Cc1ccccc1)NC(=O)Cn1cccc1C(=O)c1ccccc1 (configuration not stated)	-3.4%	-42.2*	-1.0%	-7.8%	3.1%	-4.3%
O=C(OC/C=C/c1ccccc1)C1=NN(C2CCS(=O)(=O)C2)C(=O)CC1 (configuration not stated)	-18.6%	x	x	x	x	x
O=C(/C(=C\c1ccc(Cl)cc1Cl)c1nc2ccccc2o1)c1ccccc1	7.4%	x	x	x	x	x
Cc1ccc(C(=O)NNC(=O)c2cccc(S(=O)(=O)N3CCN(c4ccccc4)CC3)c2)cc1	-15.3%	-48.0*	-2.7%	u	2.9%	-1.0%
Cc1ccc(NC(=O)CCN2CCN(CCO)CC2)cc1Br	u	0.5	-0.1%	4.4%	-0.7%	-0.7%
CC(=O)NN1C(=O)c2ccccc2NC1c1ccccc1O (configuration not stated)	30.3%	0.8	0.2%	9.7%	-6.2%	-3.1%
O=C(CC1CCCCC1)N1CCC2(CC1)NC(=O)N(c1ccccc1)N2	7.08µM*	x	x	x	x	x
CCC/C=C/c1ccc(CN2C(C)C(=O)N(Cc3cn(Cc4ccco4)nn3)CCS2(=O)=O)cc1 (configuration not stated)	u	-0.8	20.3%	x	x	x
Cc1cc2nnc(SCC(=O)Nc3cc(S(=O)(=O)N4CCOCC4)ccc3Cl)n2c2ccccc12	-6.5%	-53.3*	1.3%	-5.1%	-6.5%	-5.3%
COc1ccc(NC2CC(=O)N(c3ccccc3)C2=O)cc1 (configuration not stated)	21.7%	-1.9	u	-0.4%	10.2%	-5.4%
C/C(N)=C(/C#N)C(=O)CSc1ccc2c(c1)OCCO2	0.0%	-3.3	-0.7%	6.7%	39.8µM*	-1.3%
